Shown are actives, neighbours in structure and some others; about 12% of the full set was active somewhere.
Sfp PPTase inh: qHTS Assay for Inhibitors of Bacillus subtilis Sfp phosphopantetheinyl transferase (PPTase). Biochemical Sfp PPTase activity, qHTS. Potency, µM, for inactives: largest response in the series, negative = inhibition, actives largely listed as inhibitors. actives 3.5% (n = 310,000);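 also: the enzyme is Sfp with the accession as filed and its product quenches rhodamine fluorescence; 0% = enzyme reaction without inhibitor and -100% = no enzyme wells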
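Compounds were incubated with enzyme (final 15 nM) for 15 min at room temperature before substrate addition started the reaction. Fluorescence at 525 nm excitation, 598 nm emission was recorded immediately and after 30 minutes.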
JMJD2A Tudor inh: qHTS Assay for Inhibitors of JMJD2A-Tudor Domain; Potency, µM (series often up to 114 µM), without a hit: at the top dose activity change, negative = inhibition, most hits filed as inhibitors; AlphaScreen JMJD2A-Tudor / H3K4me3 peptide binding; actives 4.4% (n = 390,000); AID 504339, 2011; Lysine-specific demethylase 4A (Homo sapiens), O75164; also: % is scaled to controls: 0 for no effect and ±100 for the full control effect; nearly all actives have a fitted effect of over 50% in size
Target sequence (O75164 whole entry, looked up, the tested form may be a part): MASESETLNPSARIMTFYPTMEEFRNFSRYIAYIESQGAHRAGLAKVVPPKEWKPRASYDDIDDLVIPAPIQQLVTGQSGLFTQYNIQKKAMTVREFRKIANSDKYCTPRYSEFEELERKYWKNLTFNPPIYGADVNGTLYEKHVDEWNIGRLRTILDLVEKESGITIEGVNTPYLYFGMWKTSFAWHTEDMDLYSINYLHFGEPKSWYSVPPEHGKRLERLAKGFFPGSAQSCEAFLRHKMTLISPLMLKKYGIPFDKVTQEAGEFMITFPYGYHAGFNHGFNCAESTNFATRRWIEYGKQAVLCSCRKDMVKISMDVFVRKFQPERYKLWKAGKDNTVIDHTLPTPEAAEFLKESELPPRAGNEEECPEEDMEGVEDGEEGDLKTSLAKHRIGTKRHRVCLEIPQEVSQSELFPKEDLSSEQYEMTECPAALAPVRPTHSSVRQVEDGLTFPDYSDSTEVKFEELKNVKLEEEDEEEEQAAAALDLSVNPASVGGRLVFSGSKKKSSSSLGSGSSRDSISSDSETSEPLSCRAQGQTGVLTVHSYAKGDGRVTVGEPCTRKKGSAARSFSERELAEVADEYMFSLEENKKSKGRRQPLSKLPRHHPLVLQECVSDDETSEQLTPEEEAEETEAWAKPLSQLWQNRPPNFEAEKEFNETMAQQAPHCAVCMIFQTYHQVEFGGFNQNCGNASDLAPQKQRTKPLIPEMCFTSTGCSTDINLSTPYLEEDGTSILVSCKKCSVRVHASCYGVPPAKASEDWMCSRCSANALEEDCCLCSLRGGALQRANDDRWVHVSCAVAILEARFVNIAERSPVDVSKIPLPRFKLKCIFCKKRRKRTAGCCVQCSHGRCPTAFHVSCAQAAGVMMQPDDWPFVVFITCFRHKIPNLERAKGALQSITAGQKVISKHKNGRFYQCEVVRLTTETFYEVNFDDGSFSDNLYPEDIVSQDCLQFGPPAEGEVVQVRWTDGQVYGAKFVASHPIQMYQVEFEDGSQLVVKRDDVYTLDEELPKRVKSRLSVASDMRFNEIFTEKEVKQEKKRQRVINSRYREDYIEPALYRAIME
HP1b binding inh: HTS for Inhibitors of HP1-beta Chromodomain Interactions with Methylated Histone Tails. Chromobox protein homolog 1 (Homo sapiens), P83916. AlphaScreen HP1-beta / biotin-H3K9me3 peptide binding. Potency, µM (highest dose often 114 µM), without a hit: at the top dose activity change, negative = inhibition, hits mostly inhibitors. actives 0.56% (n = 390,000). AID 540317, 2011; also: nearly all actives have a fitted effect of over 70% in size
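AlphaScreen: HP1-beta (50 nM) preformed 30 min with biotin-H3(1-18)K9me3 peptide (50 nM) in PBS pH 7.4, 0.01% Tween-20. Compound added for 30 min at RT, then streptavidin donor/nickel chelate acceptor beads (10 ug/mL) for 30 min.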
BAZ2B inh: qHTS Assay for Inhibitors of BAZ2B. actives 4.4% (n = 360,000). AlphaScreen BAZ2B-H3K14Ac peptide displacement. Potency, µM (highest dose often 114 µM), for inactives: at the top dose activity change, negative = inhibition, hits mostly inhibitors. Bromodomain adjacent to zinc finger domain protein 2B (Homo sapiens), Q9UIF8; also: % is scaled to controls: 0 for no effect and ±100 for the full control effect; nearly all actives have a fitted effect of over 60% in size
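BAZ2B (50 nM) with biotin-H3(5-23)K14Ac peptide (50 nM) in PBS pH 7.4, 0.01% Tween-20, preformed 30 min, then compound 30 min at room temperature; top concentration 110uM. AlphaScreen streptavidin donor/nickel chelate acceptor beads (10 ug/mL final), 20 min dark, signal read.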
G9a block: qHTS Assay for Inhibitors of Histone Lysine Methyltransferase G9a | G9a H3K9 monomethylation, AlphaScreen, 2 h | Potency, µM (highest dose often 102 µM), for the others: at the highest dose activity, negative = inhibition, actives largely listed as inhibitors | actives 8.8% (n = 350,000) | AID 504332, 2011; also: % is scaled to controls: 0 for no effect and ±100 for the full control effect; nearly all actives have a fitted effect of over 75% in size
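Quantitative HTS format: methyltransferase activity on a biotin-tagged H3K9 peptide is measured by AlphaScreen, using a rabbit anti-monomethyl-H3K9 antibody with streptavidin donor and anti-IgG acceptor beads. Final levels are 20 nM enzyme, 500 nM peptide, 20 uM SAM; 2 h RT.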
* marks the source's active call; other numbers are inactive results; u = inconclusive; x = no result given; [ ] = remark or other dose. Calls follow the shape of the dose curve; as a rule, active = well fitted curve in the direction sought with a large enough effect; inconclusive = small, poorly fitted or top-dose-only effect, or another doubt; inactive = no such curve, though single readings can be large; an effect the other way counts as inactive or inconclusive. Potency is read from the fitted curve at half-maximal effect.

SMILES	Sfp PPTase inh	JMJD2A Tudor inh	HP1b binding inh	BAZ2B inh	G9a block
CCC(c1nnnn1CCc1ccccc1)N1CCN(C(=O)c2ccco2)CC1 (configuration not stated)	4%	-19%	24%	50µM*	50µM*
Cc1ccc(OCC(=O)NC2CC(C)(C)NC(C)(C)C2)c(C)c1	-16%	-2%	25%	-9%	x
COc1cc(/C=N/NC2=NCCCCC2)ccc1O	12%	-4%	38%	-4%	56µM*
N#CCCn1cnc2c(=S)nc[nH]c21	u	35µM*	7%	-33%	u
O=C(O)COc1ccc(/C=C/C(=O)c2ccc3ccccc3c2)cc1	-5%	-29%	-6%	-10%	-7%
Cn1c(CCc2nc3ccccc3[nH]2)n[nH]c1=S	u	7.9µM*	17%	0%	u
CC(=O)NNC(=S)NC(=O)c1cccc([N+](=O)[O-])c1	11µM*	8.9µM*	u	u	u
CCc1c(C)nc2ncnn2c1N1CCC(C(=O)N2CCN(c3ccc(F)cc3)CC2)CC1	9%	-15%	24%	-23%	-2%
COc1ccc(OC)c(/C=C/C(=O)Oc2ccc(C(C)=O)cc2)c1	-6%	140%	124%	88%	194%
NC(N)=N/N=C/c1ccc(OCc2ccccc2Cl)cc1	50µM*	u	-15%	-10%	23%[59 µM]
CCN(CC)C(=O)CSc1nnc(-c2ccccn2)n1-c1ccccc1OC	0%	u	45%	89µM*	16%[59 µM]
Cc1cc2oc(C(=O)Nc3ccc(S(=O)(=O)N4CCCCCC4)cc3)cc(=O)c2cc1C	x	-9%	29%	-5%	8%[59 µM]
CCOC(=O)c1[nH]c(C)c(C(=O)N(CC)CC)c1C	11%	-27%	28%	3%	79µM*
O=C(NCCc1ccc2c(c1)OCCO2)c1ccccc1F	5%	-1%	20%	-3%	2%[59 µM]
COc1ccc(NC(C)=O)cc1S(=O)(=O)NCCc1ccccn1	x	-2%	31%	7%	5%[12.7 µM]
CC1CN(c2oc(Cc3cccc4ccccc34)nc2C#N)CC(C)O1 (configuration not stated)	-15%	u	-47%	u	25µM*
CCOCCCNc1nc2c(C)cccn2c(=O)c1/C=C1\SC(=S)N(CC(C)C)C1=O	11%	-11%	10%	-18%	-25%[59 µM]
O=C(Nc1nc(-c2ccco2)c(-c2ccco2)s1)c1cnccn1	x	-34%	0%	u	10µM*
COc1ccc(S(=O)(=O)c2ccc(OC)cc2)cc1	-3%	3%	27%	8%	-6%[59 µM]
CC(C)c1ccccc1NC(=O)C1C2C=CC(C2)C1C(=O)O (configuration not stated)	u	-9%	51%	10%	x
COC(=O)c1ccccc1NC(=O)c1ccc(F)cc1F	x	-3%	x	x	x
CNc1ncnc(Sc2nc(N)nc3nc[nH]c23)c1[N+](=O)[O-]	x	32µM*	28%	x	x
O=C(NCc1ccco1)c1ccccc1-c1nc(-c2ccc(F)cc2)no1	-5%	-10%	22%	-5%	u
Cc1cccc(-n2ncc3c(NCCOCCO)ncnc32)c1	x	-21%	-3%	2%	2%[59 µM]
NC(Cc1ccc(OC(F)F)cc1)C(=O)O (configuration not stated)	-21%	1%[11.4 µM]	50%	-16%	-29%[59 µM]
SMILES	Sfp PPTase inh	JMJD2A Tudor inh	HP1b binding inh	BAZ2B inh	G9a block
CC(=O)C(C(C)=O)c1c(Cl)c(O)c(O)c2c(C(=O)c3ccccc3)coc12	6.3µM*	63µM*	u	45µM*	u
N#Cc1c2n(c(=S)n(-c3ccccc3[N+](=O)[O-])c1=O)CCCCC2	u	u	-7%	x	40µM*
CCOCCCNC(=O)/C(C#N)=C/c1cc(OC)c(O)c([N+](=O)[O-])c1	-24%	-23%	-17%	u	50µM*
CSCCOC(=O)COc1ccc(/C=N/NC(=O)c2nn(C)cc2Cl)cc1	4%	-1%	26%	-5%	40µM*
Cc1ncc(CO)c(/C=N/NC(=O)c2cc(Br)ccc2O)c1O	-10%	79µM*	39%	11µM*	-40%
Cc1cccc(N2N=C(C(=O)N3Cc4ccccc4CC3C(N)=O)CCC2=O)c1 (configuration not stated)	x	-11%	44%	x	x
O=C(CC(c1ccco1)S(=O)(=O)c1ccccc1)c1ccc(F)cc1 (configuration not stated)	7.9µM*	-30%	-2%	-33%	3.5µM*
COc1cc(OC)cc(-c2nnc(NC(=O)Cc3ccc(F)cc3)o2)c1	7%	-13%	42%	2%	59%
COc1cccc(C2C(C(C)=O)=C(O)C(=O)N2Cc2ccco2)c1 (configuration not stated)	-18%	u	u	u	-3%[12.7 µM]
COc1cc(-c2nc3ccccc3nc2-c2ccc(O)c(OC)c2)ccc1O	2%	-29%	3%	-9%	x
C/C(=N\NC(N)=S)C12CC3CC(CC(C3)C1)C2	8%	-30%	13%	-38%	-13%[12.7 µM]
O=C(CSc1nnc(-c2cccs2)n1-c1ccccc1)c1ccc2c(c1)OCCO2	-7%	-2%	26%	11%	40µM*
CCC1(C)Nc2ccccc2C(=O)N1O (configuration not stated)	-8%	u	5%	-10%	50µM*
COc1cccc(/C=C2\CC(C)Cc3c2nc2ccccc2c3C(=O)O)c1OC (configuration not stated)	32µM*	10%	44%	-13%	50µM*
COc1cccc(NC(=S)NC(=O)/C=C/c2ccco2)c1	-13%	u	-12%	50µM*	45µM*
Nc1nc(NC(=O)C(Cl)(Cl)Cl)nn1-c1ccccc1	4%	25µM*	11%	8.9µM*	16%
COc1ccc(CNC(=S)Nc2ccccc2C)cc1	15%	u	-3%	-6%	23%[59 µM]
Oc1ccc(/C=N/Nc2ccnc3cc(Cl)ccc23)cc1O	u	-12%[11.4 µM]	-19%	40µM*	u
O=C1CC(C(=O)Nc2cc(Cl)ccc2Cl)n2ncnc2N1 (configuration not stated)	17%	-5%	55%	5%	10µM*
O=C(Nc1nc2ccccc2[nH]1)c1cc2ccccc2o1	30%	-23%	45%	-18%	25%
CC(C)Cc1ccc(CN2CCCC(NC(=O)CCN3CCCO3)C2)cc1 (configuration not stated)	3%	-25%	11%	-32%	79µM*
CCOC(=O)c1ccc(NC(=O)COc2ccc(CNC3CCCCC3)cc2OC)cc1	-4%	-6%	15%	-21%	-10%
CCn1cc(C(=O)O)c(=O)c2cc(S(=O)(=O)N(C)C)ccc21	-7%	20µM*	11%	-2%	u
O=C1CCN(Cc2ccccc2)C(=O)N1c1ccccc1	9%	-9%	4%	1%	x
CN(CCOc1ccc(NS(C)(=O)=O)cc1)CCc1ccc(NS(C)(=O)=O)cc1	8%	x	x	0%	30%[59 µM]
